Inconclusive results are not listed. The source made the active and inactive calls.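 Rule for the calls, unless noted: active = normalized viability below 100% at a tested concentration; inactive = the rest.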
Assays:
[1] = growth inhibition of DIPG glioma cells, dose response, cell-based, SU-DIPG-XVII, MIPE5.0, CellTiter-Glo, qHTS (AID 1347060; cut-off not given, nearly all actives have AC50 up to about 26 µM;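 for AC50: cells exposed to compound for 48 hours before viability readout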); settings: SU-DIPG-XVII viability, CellTiter-Glo ATP luminescence
[2] = growth inhibition of DIPG glioma cells, dose response, cell-based, JHH-DIPG-1, MIPE4.0, CellTiter-Glo, qHTS (AID 1347062; cut-off not given, nearly all actives have AC50 up to about 27 µM;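 for AC50: cells exposed to compound for two days before readout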); settings: JHH-DIPG-1 viability, CellTiter-Glo ATP luminescence
[3] = growth inhibition of DIPG glioma cells, dose response, cell-based, SU-DIPG-XIII, MIPE5.0, CellTiter-Glo, qHTS (AID 1347064; cut-off not given, nearly all actives have AC50 up to about 23 µM;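 for AC50: cells exposed to compound for 48 hours before the viability read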); settings: SU-DIPG-XIII viability, CellTiter-Glo ATP luminescence
[4] = viability loss in pontine glioma line – cell-based, SU-DIPG-XXV, MIPE5.0, CellTiter-Glo, qHTS, dose response (AID 1347065; cut-off not given, nearly all actives have AC50 up to about 26 µM;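 note: cells exposed to compound for 48 hours before ATP readout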); settings: CellTiter-Glo ATP luminescence
[5] = JHH-DIPG-1 glioma cell viability, MIPE5.0 library, CellTiter-Glo luminescence, qHTS (AID 1347067; cut-off not given, nearly all actives have AC50 up to about 26 µM;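 note: cells exposed to compound for 48 hours before readout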); settings: JHH-DIPG-1 glioma viability, CellTiter-Glo ATP luminescence
[6] = SU-DIPG-XXV glioma cell viability, MIPE5.0 library, qHTS (AID 1347068; cut-off not given, nearly all actives have IC50 up to about 30 µM)
[7] = sensitizers of A549 cells to miR-34 induction, primary screen, imaging, A549 dox-inducible miR-34, nuclei and caspase counts (AID 1347080;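 active = compounds whose cell count with miR-34 switched on is under 0.7 times the count with it off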); settings: A549 miR-34 inducible, Hoechst nuclei count, 48 h
[8] = modifiers of HSF1 nuclear foci, imaging, Selleck Cancer Library (AID 1347162; in the data active = plate-normalised HSF1 focus index below about 0.46); settings: human cells, at 10 µM; SSMD: measured here: HSF1 foci SSMD mean; cell count: measured here: cell number; plate-normalised HSF1 focus index: stronger effect = lower value
[9] = survival rescue of mitochondrial mutant cells in low glucose, primary screen, MELAS cybrids, Rieske KO mouse fibroblasts, CellTiter-Glo (AID 1508586;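 active = mean z-score across replicates of 1.96 or higher in either the MELAS or the Rieske mutant cell line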;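 note: z relative to plate mean and SD of compound and empty wells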)
[10] = ovarian cancer cell viability with rucaparib, profiling panel, oncology-focused library, rucaparib conditional (AID 1508598); settings: patient-derived ovarian cancer cells, CellTiter-Glo viability, 144 h, stronger effect = lower value
[11] = SU-DIPG-VI glioma cell viability, MIPE4.0 library, CellTiter-Glo luminescence, qHTS (AID 1347066; cut-off not given, nearly all actives have AC50 up to about 30 µM;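 note: cells exposed to compound for 48 hours before readout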); settings: CellTiter-Glo ATP luminescence
[12] = stronger effect = lower value, cell number ratio, induced over uninduced
[13] = measured here: relative caspase fold change +Dox/-Dox
[14] = measured here: total cells with miR-34 induction, stronger effect = lower value
[15] = measured here: total cells without miR-34 induction
[16] = MELAS cybrid survival, CellTiter-Glo 48 h, stronger effect = higher value
[17] = Rieske KO mouse fibroblast survival, CellTiter-Glo 72 h
[18] = at 0.000305 µM, OCI-C5x cells, with rucaparib 10 µM, 100% = cells with rucaparib alone
[19] = at 0.000305 µM, OCI-C5x cells, without rucaparib
[20] = at 0.000305 µM, OCI-P5x cells, with rucaparib 20 µM, 100% = cells with rucaparib alone
[21] = at 0.000305 µM, OCI-P5x cells, without rucaparib
[22] = at 0.00122 µM, OCI-C5x cells, with rucaparib 10 µM, 100% = cells with rucaparib alone
[23] = at 0.00122 µM, OCI-C5x cells, without rucaparib
[24] = at 0.00122 µM, OCI-P5x cells, with rucaparib 20 µM, 100% = cells with rucaparib alone
[25] = at 0.00122 µM, OCI-P5x cells, without rucaparib
[26] = at 0.00488 µM, OCI-C5x cells, with rucaparib 10 µM, 100% = cells with rucaparib alone
[27] = at 0.00488 µM, OCI-C5x cells, without rucaparib
[28] = at 0.00488 µM, OCI-P5x cells, with rucaparib 20 µM, 100% = cells with rucaparib alone
[29] = at 0.00488 µM, OCI-P5x cells, without rucaparib
[30] = at 0.0195 µM, OCI-C5x cells, with rucaparib 10 µM, 100% = cells with rucaparib alone
[31] = at 0.0195 µM, OCI-C5x cells, without rucaparib
[32] = at 0.0195 µM, OCI-P5x cells, with rucaparib 20 µM, 100% = cells with rucaparib alone
[33] = at 0.0195 µM, OCI-P5x cells, without rucaparib
[34] = at 0.0781 µM, OCI-C5x cells, with rucaparib 10 µM, 100% = cells with rucaparib alone
[35] = at 0.0781 µM, OCI-C5x cells, without rucaparib
[36] = at 0.0781 µM, OCI-P5x cells, with rucaparib 20 µM, 100% = cells with rucaparib alone
[37] = at 0.0781 µM, OCI-P5x cells, without rucaparib
[38] = at 0.313 µM, OCI-C5x cells, with rucaparib 10 µM, 100% = cells with rucaparib alone
[39] = at 0.313 µM, OCI-C5x cells, without rucaparib
[40] = at 0.313 µM, OCI-P5x cells, with rucaparib 20 µM, 100% = cells with rucaparib alone
[41] = at 0.313 µM, OCI-P5x cells, without rucaparib
[42] = at 1.25 µM, OCI-C5x cells, with rucaparib 10 µM, 100% = cells with rucaparib alone
[43] = at 1.25 µM, OCI-C5x cells, without rucaparib
[44] = at 1.25 µM, OCI-P5x cells, with rucaparib 20 µM, 100% = cells with rucaparib alone
[45] = at 1.25 µM, OCI-P5x cells, without rucaparib
[46] = at 5 µM, OCI-C5x cells, with rucaparib 10 µM, 100% = cells with rucaparib alone
[47] = at 5 µM, OCI-C5x cells, without rucaparib
[48] = at 5 µM, OCI-P5x cells, with rucaparib 20 µM, 100% = cells with rucaparib alone
[49] = at 5 µM, OCI-P5x cells, without rucaparib

CC(=O)c1c(C)c2cnc(Nc3ccc(N4CCNCC4)cn3)nc2n(C2CCCC2)c1=O
active: AC50 [1] 23.5 µM | AC50 [2] 29.6 µM | AC50 [3] 20.9 µM | AC50 [4] 18.6 µM | AC50 [5] 20.9 µM | viability [10, 19] 95.6% | viability [10, 20] 93.8% | viability [10, 21] 93.8% | viability [10, 24] 94.1% | viability [10, 25] 91.2% | viability [10, 28] 95.4% | viability [10, 32] 95% | viability [10, 33] 94.4% | viability [10, 36] 96.9% | viability [10, 40] 99.2% | viability [10, 41] 98.7% | viability [10, 44] 97.6% | viability [10, 45] 99.7% | viability [10, 49] 97.9%
3100: cell count [7, 14]
-9.93: SSMD [8]
inactive: outcome [6] | fold change [7, 12] 0.86 | plate-normalised HSF1 focus index [8] 0.38 | z-score [9, 16] 0.0111 | viability [10, 18] 132% | viability [10, 22] 119% | viability [10, 23] 104% | viability [10, 26] 119% | viability [10, 27] 104% | viability [10, 29] 100% | viability [10, 30] 122% | viability [10, 31] 116% | viability [10, 34] 115% | viability [10, 35] 118% | viability [10, 37] 103% | viability [10, 38] 111% | viability [10, 39] 126% | viability [10, 42] 115% | viability [10, 43] 133% | viability [10, 46] 114% | viability [10, 47] 139% | viability [10, 48] 103%
5060: cell count [8]
1.36: fold change [7, 13]
3600: cell count [7, 15]
-0.48: z-score [9, 17]

Cc1ccc(CN2CCNCC2)cc1NC(=O)CNc1ccc(F)c(F)c1
inactive: outcome [1] | outcome [2] | outcome [3] | outcome [4] | outcome [5] | outcome [6]

CCN(CCO)CCCOc1ccc2c(Nc3cc(CC(=O)Nc4cccc(F)c4)[nH]n3)ncnc2c1
2110: cell count [7, 14]
2230: cell count [7, 15]
1.14: SSMD [8]
0.586: z-score [9, 17]
inactive: outcome [2] | outcome [11] | fold change [7, 12] 0.945 | plate-normalised HSF1 focus index [8] 1.04 | z-score [9, 16] -0.237 | viability [10, 18] 106% | viability [10, 19] 113% | viability [10, 20] 110% | viability [10, 21] 110% | viability [10, 22] 103% | viability [10, 23] 118% | viability [10, 24] 115% | viability [10, 25] 108% | viability [10, 26] 114% | viability [10, 27] 112% | viability [10, 28] 115% | viability [10, 29] 111% | viability [10, 30] 109% | viability [10, 32] 104% | viability [10, 33] 106% | viability [10, 36] 104% | viability [10, 46] 107%
7480: cell count [8]
active: AC50 [1] 0.235 µM | AC50 [4] 0.148 µM | viability [10, 31] 91.6% | viability [10, 34] 81% | viability [10, 35] 77.3% | viability [10, 37] 80.5% | viability [10, 38] 65.1% | viability [10, 39] 80.3% | viability [10, 40] 82.3% | viability [10, 41] 65.3% | viability [10, 42] 83.4% | viability [10, 43] 83% | viability [10, 44] 86.7% | viability [10, 45] 62% | viability [10, 47] 95.3% | viability [10, 48] 83.1% | viability [10, 49] 58.7%
0.861: fold change [7, 13]

Source: PubChem BioAssay
